From PubChem BioAssay AID488 (PCMD, 2006)
Among all 62,000 compounds or so, about 40 (0.06%) were called active. For the sample, actives were picked, then their nearest neighbours and some compounds at random. Values without a mark were called inactive. No stated cut-off is given here; in the data, active means inhibition above about 22% (passing the limit was not always enough); inconclusive means no clear call, values can overlap the other calls.

target: Cathepsin B (Homo sapiens) (UniProt P07858); test: human cathepsin B blockade, pooled library – biochemical, compound mixtures, AMC fluorescence, primary screen (AID 488); details: Purified cathepsin B, AMC dipeptide fluorescence, stronger effect = higher value,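 ten-compound pools at 5 µM per compound and 50 µM total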;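 further: 0% = enzyme without compound and 100% = no enzyme blank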

| Structure (SMILES) | inhibition |
| --- | --- |
| Cc1ccc(C(=O)CSc2nnc(Cn3nnc4ccccc43)n2C)cc1 | -0.39% |
| CC(=O)c1c(C)[nH]c(C(=O)NCCCN2CCCC2)c1C | 3.25% |
| CN(CCCC(=O)Nc1nccs1)S(=O)(=O)c1ccc(Cl)cc1 | 3.83% |
| O=C(/C=N/O)Nc1ccccc1 | 3.15% |
| Cc1cccc(NC(=O)C2CCN(S(=O)(=O)c3cccc4cccnc34)CC2)c1 | 4.24% |
| CC1=CC(C)(C)N(C(=O)CSc2nnc(-c3ccccc3)o2)c2ccc(C)cc21 | 1.93% |
| COC(=O)C1=C(C)NC(=O)NC1/C=C/c1ccccc1 (configuration not stated) | 4.12% |
| Cc1nc2cc(S(=O)(=O)C(F)(F)F)ccc2s1 | 1.09% |
| Cc1cc(C)nc(-n2nc(C)cc2NC(=O)c2ccc(Br)o2)n1 | 6.29% |
| Cc1ccc(C)c(S(=O)(=O)n2cnc3ccccc32)c1 | -4.15% |
| Cc1nc2ccc(S(=O)(=O)NC(C(=O)N3CCCCCC3)C(C)C)cc2s1 (configuration not stated) | 6.23% |
| CC(c1nnc(SCC(=O)Nc2sccc2C#N)n1-c1ccc(Cl)cc1)N(C)C (configuration not stated) | 5.86% |
| O=C(c1ccc(=O)[nH]c1)N(Cc1ccco1)C1(C(=O)NC2CCCCC2)CCCCC1 | 2.12% |
| CCC1Oc2ccc(Cl)cc2N(CC(=O)O)C1=O (configuration not stated) | 4.82% |
| CCCS(=O)(=O)N1CCCC(C(=O)NCCN2CCCCC2C)C1 (configuration not stated) | 3.97% |
| NC(=O)CSC1=Nc2ccccc2C2=NC(CCC(=O)NCc3ccc(F)cc3)C(=O)N12 (configuration not stated) | 0.205% |
| CC(C)C[C@H](NC(=O)[C@@H]1O[C@H]1C(=O)O)C(=O)NCCCCN=C(N)N | 99.7% (active) |
| O=C(NCc1ccc(Cl)c(Cl)c1)c1cccnc1 | -2.21% |
| CCC(=O)c1ccc(OCC(O)CN2CCN(c3cccc(C(F)(F)F)c3)CC2)cc1 (configuration not stated) | 2.81% |
| COC(=O)COc1ccc(S(=O)(=O)Nc2ccc(NC(C)=O)cc2)cc1 | 0.2% |
| CCOc1ccc(CC(=O)Nc2ccc(S(=O)(=O)Nc3cc(C)on3)cc2)cc1OCC | 3.38% |
| Cc1ccc2cc3cc(C(=O)N4CCCCCC4)oc3nc2c1 | 3.89% |

| Structure (SMILES) | inhibition |
| --- | --- |
| CCOC(=O)Cc1csc(NC(=O)CN(C)S(=O)(=O)c2ccc3c(c2)CCC(=O)N3)n1 | 3.69% |
| C=CCN(c1ccc(C(N)=O)cc1)S(C)(=O)=O | 1.82% |
| COc1ccc(-c2nc(CS(=O)CC(=O)N3CCc4ccccc4C3)c(C)o2)cc1 (configuration not stated) | 4.29% |
| CCOC(=O)CSc1nnc(CNC(=O)c2cccs2)n1-c1ccccc1 | 3.94% |
| CN1CCN(CC(=O)C23CC4CC(CC(C4)C2)C3)CC1 | -16% |
| c1ccc2[nH]c(-c3nc4ccccc4[nH]3)nc2c1 | -5.47% |
| N#CCCn1ncc2ccccc21 | -3.63% |
| Cc1nc2nc[nH]n2c(=O)c1NC(=O)c1cccc(OCC(C)C)c1 | 0.08% |
| COc1ccc(OC)c(C(=O)CSc2nnc(-c3cccs3)o2)c1 | -2.44% |
| O=C(NCCN1C(=O)C2C3C=CC(C3)C2C1=O)Nc1ccccn1 (configuration not stated) | 7.59% |
| CC1Oc2ccccc2N(Cc2cccnc2)C1=O (configuration not stated) | 4.41% |
| Nc1nonc1-c1nc2ccccc2n1CCC(=O)O | 23.8% |
| CCN(CC)P(=O)(/C(Cl)=C\Nc1c(C)n(C)n(-c2ccccc2)c1=O)N(CC)CC | -1.45% |
| COC(=O)c1ccc(CSc2nncn2C)cc1 | 6.61% |
| COc1ccc(NC(=O)Nc2cccc3cccnc23)cc1 | 3.29% |
| Cc1ccc(C(=O)Nc2ccc3c(c2)OCO3)cc1S(=O)(=O)N1CCCCC1 | 62.7% (active) |
| CN(C)/C=C/c1c(C#N)c(=O)ncn1Cc1ccccc1 | 4.44% |
| CC(C)c1ccc(NS(=O)(=O)c2cn(C)c(=O)n(C)c2=O)cc1 | 3.38% |
| Cc1ccc(S(=O)(=O)N(C)CC(=O)N2CCc3ccccc32)cc1 | -2.02% |
| CCC1CCCCN1CCNC(=O)c1[nH]c(C)c(C(C)=O)c1C (configuration not stated) | 4.44% |
| CC(=O)c1cc(-c2ccccc2)[nH]c1N1CCCC1 | 2.3% |
| Cc1ccc(-c2noc(-c3ccccc3C(=O)NCC3CCCO3)n2)cc1 (configuration not stated) | -4.67% |

| Structure (SMILES) | inhibition |
| --- | --- |
| CCCCn1c(CN2CCN(CCO)CC2)nc2ccccc21 | 2.92% |
| Oc1ccc(-c2csc(Nc3cccnc3)n2)cc1 | 2.75% |
| COc1cc(=O)[nH]c(=O)n1C(=O)Cc1ccccc1 | 3.21% |
| CCOC(=O)c1c(CN2CCOCC2)n(-c2ccccc2)c2ccc(O)cc12 | 4.31% |
| COc1ccc(S(=O)(=O)N2CCCCC2)cc1Br | 2.55% |
| O=C(Cn1cc(C(=O)c2cccs2)c2ccccc21)NCc1cccs1 | -1.35% |
| C=CCNC(=O)c1cc(-c2ccccc2O)on1 | -1.28% |
| CCCCNC(=O)c1ccccc1NC(=O)c1ccccc1N(C)S(C)(=O)=O | 7.15% |
| CCCC(=O)C1=C(N(C)c2ccccc2)CC(C)(C)C(C(=O)OC)C1=O (configuration not stated) | 6.7% |
| CC(=O)c1c(N2CCOCC2)nc(=S)n(Cc2ccccc2)c1C | -2.31% |
| CCCCN(CC)C(=O)CN(C)S(=O)(=O)c1cccc2nsnc12 | 0.445% |
| CCOC(=O)c1ccc2[nH]c(C)c(CN3CCN(C)CC3)c(=O)c2c1 | 6.62% |
| Cc1ccc(C(=O)NCC(=O)O)cc1S(=O)(=O)N1CCCCC1 | 1.96% |
| COC(=O)C1=C(N)Oc2cc(C)oc(=O)c2C1c1cccnc1 (configuration not stated) | 1.64% |
| COc1ccc(OCCCC(=O)Nc2nnc(C3CCCO3)s2)cc1 (configuration not stated) | -2.29% |
| CCC(C)Sc1nc(C)nc2c1c(=O)n(C)c(=O)n2C (configuration not stated) | 2.91% |
| CCC(=O)N1CCc2cc(S(=O)(=O)NC(C(=O)N3CCc4ccccc4C3)C(C)C)ccc21 (configuration not stated) | 15.3% |
| COc1ccc(C(C)=O)cc1COC(=O)Cn1cnc2ccccc2c1=O | -0.265% |
| N#Cc1cccc(CSc2nnc(CCCO)n2-c2ccccc2)c1 | 22% |
| CC1(C)Oc2ccc(C(=O)N3CCOCC3)cc2N(CC(=O)Nc2ccccc2)C1=O | -0.39% |
| Cc1ccc(C2c3c(oc4ccc(C)cc4c3=O)C(=O)N2CCCN2CCOCC2)cc1 (configuration not stated) | 3.25% |
| Cc1noc(C)c1S(=O)(=O)Nc1ccc(C(=O)O)cc1 | 5.64% |

| Structure (SMILES) | inhibition |
| --- | --- |
| COc1cccc(C(CC(=O)NCCN2CCOCC2)NS(=O)(=O)c2ccc(C)cc2)c1OC (configuration not stated) | -2.29% |
| COc1ccc(CCN2CNc3c(c(=O)n(C)c(=O)n3C)C2)cc1OC | 0.085% |
| COc1ccc(OC)c(NC(=O)CSc2nc3cccnc3n2C)c1 | -8.48% |
| CCN(CC)S(=O)(=O)c1ccc2nc(COC(=O)c3n[nH]c4ccccc34)[nH]c2c1 | 3.42% |
| c1csc(-c2cn3c(n2)SCC3)c1 | 0.03% |
| Cn1c2ccccc2c2c(C(=O)N3CCN(c4ccc(F)cc4)CC3)cn(C3CCCC3)c(=O)c21 | 4.51% |
| Cc1c(C(=O)Nc2ccccc2Cl)oc2ccc(S(=O)(=O)N3CCC4(CC3)OCCO4)cc12 | 6.83% |
| O=c1[nH]nc(CSCc2ccccc2Cl)[nH]1 | 4.72% |
| Cc1cc(Nc2ccc(Br)cc2F)n2ncnc2n1 | -2.18% |
| O=C(NCCN1CCOCC1)c1ccc2c(c1)ncn2C1CCCC1 | 2.62% |
| COC(=O)[C@H](CCSC)NC(=O)Nc1ccc(OC)cc1 | 1.64% |
| c1ccc2c(c1)OCC(c1nn3cnnc3s1)O2 (configuration not stated) | -2.62% |
| O=C(NCc1ccccn1)c1c(O)c2c([nH]c1=O)CCCC2 | 4.33% |
| COc1ccccc1C(=O)C(O)c1ccccc1OC (configuration not stated) | 1.43% |
| COC(=O)c1cc(C(=O)CSc2nc(C)cc(C)n2)ccc1O | 1.56% |
| CSC1=N/C(=C\C=C\c2cccs2)C(=O)S1 | 9% |
| O=C(Nc1ccc(Cl)cc1)c1ccsn1 | -2.12% |
| Cn1c(=O)n(C)c2cc(CNc3ccc(N4CCOCC4)c(C(=O)O)c3)ccc21 | -0.23% |
| C=CCn1c(N)c(C(=O)OCC(C)C)c2nc3ccccc3nc21 | -4.76% |
| CCCn1c(SCC(=O)N2CCc3ccccc32)nnc1-c1ccncc1 | 5.11% |
| CCOC(=O)c1cc2occc2n1CC(=O)N1CCN(C(=O)c2ccco2)CC1 | 0.785% |
| CN1CCN(C(=O)C2C3C=CC(C3)C2C(=O)O)CC1 (configuration not stated) | 5.22% |

| Structure (SMILES) | inhibition |
| --- | --- |
| COC(=O)Cn1c(=NC(=O)CSCC(=O)Nc2cc(C)on2)sc2ccccc21 | -5.38% |
| COc1ccc(C(CC(=O)O)NC(=O)Cc2ccccc2)cc1 (configuration not stated) | -0.455% |
| COc1ccc(C)c(Cn2c(-c3nonc3N)nc3ccccc32)c1 | 19.5% |
| O=C(OCc1ccccc1F)c1ccc2c(c1)OCCO2 | 8.22% |
| Cc1ccc2cccc(S(=O)(=O)N3CCN(c4ccccc4F)CC3)c2n1 | 2.15% |
| Cc1ccc(C(C(=O)NC2CCCC2)N(Cc2ccco2)C(=O)CCC(=O)Nc2ccccn2)cc1 (configuration not stated) | 3.21% |
| O=C(Cn1cnc2c(cnn2-c2ccc(F)cc2)c1=O)NCCc1ccccc1 | -5.56% |
| O=C(Cn1c(-c2ccc(Cl)cc2)noc1=O)N1CCN(c2ccccc2F)CC1 | -2.31% |
| O=C1CC(c2ccccc2)C(=O)N1c1cccc(O)c1 (configuration not stated) | -1.1% |
| CSc1ccc(Cl)c(C(=O)OCC(=O)N2CC(C)OC(C)C2)c1 (configuration not stated) | -10.2% |
| O=C(CCS(=O)(=O)c1cccc2nonc12)NCCc1ccccc1Cl | 4.8% |
| CCOc1ccc2[nH]c(=O)c(CN(Cc3nnnn3Cc3ccccc3)CC3CCCO3)cc2c1 (configuration not stated) | 3.02% |
| Cn1cccc1Cc1nnc(SCC(=O)NCCc2ccccc2)n1-c1ccc(F)cc1 | 4.42% |
| Cc1cc(-n2nc(C)cc2C)n2ncc(-c3ccccc3)c2n1 | -1.95% |
| CCCNc1ncnc2sc(C)c(C)c12 | 2.56% |
| NC(=O)C1CCN(C(=O)c2ccc(C(F)(F)F)cc2)CC1 | -1.58% |
| CCOC(=O)C1=C(C)N=c2s/c(=C\C(=O)OC)c(=O)n2C1c1ccc(OC)cc1 (configuration not stated) | 4.36% |
| CCOC(=O)N1CCN(C(=O)c2ccc(S(=O)(=O)c3ccc(C)cc3)c(NC(C)=O)c2)CC1 | 0.155% |
| CC(=O)Nc1cc(C(=O)O)ccc1S(=O)(=O)c1ccc(Cl)cc1 | -0.3% |
